In publication PMC5540273 (PLoS ONE, 2017):

Key:
Conditions in all cases: concentration: 1 μM, replicates: in singlicate; n = 1
[1] = system: RIPK1
[2] = system: RIPK2
[3] = system: RIPK4
[4] = system: RIPK5
[5] = system: ROCK1
[6] = system: ROCK2
[7] = system: ROS1
[8] = system: RPS6KA4(Kin.Dom.1-N-terminal)
[9] = system: RPS6KA4(Kin.Dom.2-C-terminal)
[10] = system: RPS6KA5(Kin.Dom.1-N-terminal)
[11] = system: RPS6KA5(Kin.Dom.2-C-terminal)
[12] = system: T1, RSK1(Kin.Dom.1-N-terminal)
T1 construct: gene RPS6KA1

[13] = system: T2, RSK1(Kin.Dom.2-C-terminal)
T2 construct: gene RPS6KA1

[14] = system: T3, RSK2(Kin.Dom.1-N-terminal)
T3 construct: gene RPS6KA3

[15] = system: T4, RSK2(Kin.Dom.2-C-terminal)
T4 construct: gene RPS6KA3

[16] = system: T5, RSK3(Kin.Dom.1-N-terminal)
T5 construct: gene RPS6KA2

[17] = system: T6, RSK3(Kin.Dom.2-C-terminal)
T6 construct: gene RPS6KA2

[18] = system: T7, RSK4(Kin.Dom.1-N-terminal)
T7 construct: gene RPS6KA6

[19] = system: T8, RSK4(Kin.Dom.2-C-terminal)
T8 construct: gene RPS6KA6

[20] = system: S6K1
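Further: KINOMEscan kinase panel screen.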

Fc1ccc(Nc2nccc(-c3c(-c4ccc(Cl)cc4)nn4ncccc34)n2)cc1F [GW829058]
%Inh [1]: 0%
%Inh [2]: 12%
%Inh [3]: 29%
%Inh [4]: 37%
%Inh [5]: 20%
%Inh [6]: 33%
%Inh [7]: 14%
%Inh [8]: 25%
%Inh [9]: 3%
%Inh [10]: 2%
%Inh [11]: 18%
%Inh [12]: 27%
%Inh [13]: 10%
%Inh [14]: 31%
%Inh [15]: 42%
%Inh [16]: 6%
%Inh [17]: 0%
%Inh [18]: 30%
%Inh [19]: 0%
%Inh [20]: 4%

CN1CCC(n2cnc(-c3ccc(F)cc3)c2-c2ccnc(NC3CCNCC3)n2)CC1 [SB-229482]
%Inh [1]: 0%
%Inh [2]: 0%
%Inh [3]: 45%
%Inh [4]: 7%
%Inh [5]: 35%
%Inh [6]: 25%
%Inh [7]: 0%
%Inh [8]: 14%
%Inh [9]: 0%
%Inh [10]: 1%
%Inh [11]: 0%
%Inh [12]: 17%
%Inh [13]: 23%
%Inh [14]: 9%
%Inh [15]: 43%
%Inh [16]: 18%
%Inh [17]: 30%
%Inh [18]: 0%
%Inh [19]: 51%
%Inh [20]: 25%

NC(=O)c1sc(-n2cnc3ccccc32)cc1OCc1ccccc1F [GSK1024306]
%Inh [1]: 0%
%Inh [2]: 13%
%Inh [3]: 0%
%Inh [4]: 0%
%Inh [5]: 85%
%Inh [6]: 86%
%Inh [7]: 4%
%Inh [8]: 17%
%Inh [9]: 0%
%Inh [10]: 17%
%Inh [11]: 0%
%Inh [12]: 0%
%Inh [13]: 32%
%Inh [14]: 9%
%Inh [15]: 31%
%Inh [16]: 0%
%Inh [17]: 0%
%Inh [18]: 0%
%Inh [19]: 82%
%Inh [20]: 0%
